For 61 compounds, z-score results are on record in PubChem BioAssay AID1628 (Sanford-Burnham Center for Chemical Genomics, 2009).

Out of some 190,000 compounds screened, about 930 (0.49%) were called active.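 How the source made its calls: active means z-score of insulin promoter reporter brightness in nuclei below -3 at 5 µM, with at least 500 cells counted; inconclusive means wells with under 500 cells, flagged as toxic or sparse; inactive means the rest.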 The list shows a part of the results. Results with a measured potency or affinity are listed apart.

A short description of this experiment: insulin promoter down-regulators in MIN6 cells, imaging, high-content screening, mouse beta cells (AID 1628). The following applies: MIN6 insulin promoter GFP reporter, at 5 µM, hits give low values.
Take `CCCc1cc(=O)[nH]c(SCC(=O)NCCCC(=O)OCC)n1`: the z-score is 3.15 (inactive).
The value for `CC(C)CN1C(=O)/C(=C/c2c(N3CCc4ccccc4C3)nc3ccccn3c2=O)SC1=S` was 16.9 (inactive).
With `CCCOC(=O)CSc1nnc(-c2ccc(Cl)cc2Cl)o1` the figure was -1.15 (inactive).
For the compound `CCOC(=O)/C(=C/C=C1\Sc2cc(OCC)c(OCC)cc2N1CC)C(C)=O`, the z-score was 16.2 (inactive).
With `COc1cccc(NC(=O)N2CCN(c3nnnn3-c3ccccc3)CC2)c1` the figure was 3.09 (inactive); with `c1cc2c3c(cccc3c1)NC1(CCCCCC1)N2`, -4.13 (active).
With `CCOC(=O)COc1ccc(C(=O)NC2CCCCC2)cc1` the figure was 4.25 (inactive).
`COc1ccc(OC)c(-n2c(=S)[nH]c3c(sc(=S)n3-c3ccccc3)c2=O)c1`: the z-score was 5.22 (inactive).
The value for `COc1cc(C)c(Cl)cc1S(=O)(=O)NCc1ccncc1` was -4.94 (active); that for `CN1CC=C2C(C#N)=C(N)C(C#N)(C#N)C(c3cccc(Cl)c3Cl)C2C1` (stereo unspecified) was 14.1 (inactive); that for `COCCSc1nnc(NC(=O)c2ccc([N+](=O)[O-])cc2)s1` was 0.48 (inactive).
With `CN1CC=C2C(C#N)=C(N)C(C#N)(C#N)[C@H](c3cccs3)[C@H]2C1` the figure was 10.3 (inactive); with `Cc1cc(N2CCCC2)ccc1/C=C1\NC(=S)N(C)C1=O`, 10.4 (inactive).
The value for `CCN1C(=O)/C(=C/c2ccc(N3CCCC3)cc2)NC1=S` was 15.8 (inactive); that for `O=C(CN1CCOCC1)Nc1nc(-c2ccc3c(c2)CCN3S(=O)(=O)c2ccccc2)cs1` was -3.24 (active); that for `Cc1ccc(NC(=O)CCl)c(C)c1` was 3.51 (inactive).
Consider `CC(=O)Nc1ccc(N=Cc2c(O)c(C(=O)Nc3ccccc3)cc3ccccc23)cc1`, for which the z-score is 3.59 (inactive).
The value for `CC(/C=N/NC(=O)c1ccncc1)=C\c1ccc(C(C)C)cc1` was 3.19 (inactive); that for `Cc1ccc(-n2c(Cc3cccs3)nnc2SCC(=O)OC(C)C)cc1` was 3.05 (inactive); that for `Cc1ccc(-n2c(O)c(/C=N/NC(=O)C3COc4ccccc4O3)c3ccccc3c2=O)cc1` (stereo unspecified) was 3.14 (inactive).
With `O=C(O)C1CC=CCC1C(=O)Nc1ccc(N2CCN(Cc3ccccc3)CC2)cc1` (stereo unspecified) the figure was -4.25 (active).
The value for `CN(C)c1ccc(/C=C(\C#N)C(=O)Nc2nc3c(s2)CCN(Cc2ccccc2)C3)cc1` was 15.1 (inactive); that for `CCn1c(C2CC(=O)N(Cc3ccccc3)C2)nc2ccccc21` (stereo unspecified) was -5.96 (active); that for `CCn1c(COc2ccc(=O)n(-c3ccccc3)n2)nnc1SCc1ccccc1C` was -4.23 (active).
For `CCCCn1c(O)c(/C=C/C=C/C=Nc2ccccc2)sc1=S`, the z-score is 4.72 (inactive).
The value for `O=C(Nc1nnc(-c2ccc(Cl)s2)o1)C1CC1` was 2.8 (inactive).
With `C=CCn1c(SCc2c(C)noc2C)nc2sc3c(c2c1=O)CCCCC3` the figure was -4.19 (active); with `COc1ccc(C2C(C(=O)c3ccccc3)=C(C)Nc3nc4ccccc4n32)c(OC)c1` (stereo unspecified), 3.79 (inactive); with `CCOC(=O)C1=C(C)NC(=O)CC1c1cc2c(cc1[N+](=O)[O-])OCO2` (stereo unspecified), 3.01 (inactive).
With `CCCSc1nc2sc3c(c2c(=O)[nH]1)CCN(Cc1ccccc1)C3` the figure was 7.3 (inactive).
For the compound `CC(=O)c1c(COC(=O)c2ccncc2)nc2ccccc2[n+]1[O-]`, the z-score was 4.18 (inactive).
The value for `OC(CNCC1CCCO1)COc1ccc(OCC(O)CNCC2CCCO2)cc1` (stereo unspecified) was 1.04 (inactive); that for `COc1ccc(Cc2nc(-c3ccc(NC(=O)c4cccnc4)cc3)no2)cc1` was -4.08 (active).
The value for `c1ccc(-c2csc(-n3cnnn3)n2)cc1` was 3.13 (inactive); that for `c1ccc2c3c([nH]c2c1)C1(CCCCC1)NCC3` was -0.6 (inactive).
With `COc1ccccc1NC(=O)Cn1cc(C(=O)c2ccco2)c2ccccc21` the figure was -4.69 (active); with `CCOc1ccc2[nH]c(=O)c(CN(CCc3ccccc3)C(=O)N3CCOCC3)cc2c1`, 5.49 (inactive); with `O=C(CNC(=O)c1ccco1)OCC(=O)c1ccccc1`, 4.35 (inactive).
As to `Cc1cccc(N2CCCn3c2nc2c3c(=O)n(CCN3CCOCC3)c(=O)n2C)c1`, the z-score was -3.6 (active).
With `O=C(COc1ccc(Cl)cc1)NCc1nnc(SCC(=O)NC2CCCCC2)o1` the figure was 3.28 (inactive); with `O=c1cc(-c2ccc(O)cc2)oc2ccccc12`, -0.5 (inactive); with `COc1ccc(CCNC(=O)c2cnc3scc(C)n3c2=O)cc1OC`, 0.78 (inactive).
The value for `CCOC(=O)c1ccc(NC(=O)C2(c3ccc(OC)cc3)CCCC2)cc1` was -5.09 (active); that for `CCOc1cc2[nH]c(=O)n(CCC(=O)NCCc3ccc(OC)c(OC)c3)c(=O)c2cc1OCC` was 1.44 (inactive).
Regarding `N#C/C(=C/c1ccc(N2CCOCC2)o1)c1ccc(Br)cc1`, the z-score is 10 (inactive).
On to `CCn1c(C)[n+](CC)c2ccc(S(=O)(=O)N(C)C)cc21`, for which the z-score was -3.4 (active).
The value for `Cc1ccnc(N2C(=O)c3cccc4c([N+](=O)[O-])ccc(c34)C2=O)c1` was 3.14 (inactive); that for `COc1cc(N2CCCC2)c(OC)cc1/C=c1/sc2nc3ccccc3n2c1=O` was 16.8 (inactive); that for `O=[N+]([O-])c1cc(S(=O)(=O)/N=C(/c2ccccc2)N2CCOCC2)ccc1Cl` was 1.77 (inactive).
The value for `CC(=O)C(=Cc1cn(-c2ccccc2)nc1-c1ccccc1)C(C)=O` was 3.2 (inactive); that for `CC1(C)CCc2c([nH]c3ccccc3c2=O)O1` was 0.3 (inactive); that for `O=S(=O)(c1ccc(Br)cc1)N1CCN(c2cc(-c3ccccc3)nc3ncnn23)CC1` was -6.61 (active).
The value for `CCc1cc(C(=O)Cc2cnn(-c3ccccc3)c2)c(O)cc1O` was 0.58 (inactive).
On to `CC(C)NC(=O)/C(C#N)=C/c1ccc(N(C)C)o1`, for which the z-score is 9.4 (inactive).
With `CCN(CC)c1ccc2cc(-c3nc4ccccc4[nH]3)c(=O)oc2c1` the figure was 17.2 (inactive).
With `O=C(CN(C1CCCCC1)S(=O)(=O)c1ccccc1)NCc1ccco1` the figure was 0.65 (inactive); with `Cc1ccc(OCCN2CCN(C(=O)CCC(=O)Nc3nnc(C)s3)CC2)cc1`, 0.99 (inactive); with `COc1cc(N2CCCC2)c(OC)cc1/C=C(/C#N)c1cccc(Br)c1`, 15.4 (inactive).
With `C#CCn1c(=NC(=O)c2sc3ccccc3c2Cl)sc2cc(S(N)(=O)=O)ccc21` the figure was -3.78 (active).
Take `CC1(C)OC(=O)N(CC(=O)Nc2cccc(C(F)(F)F)c2)C1(C)O` (stereo unspecified): the z-score is 0.44 (inactive).
For `CC(=O)Nc1cccc(C(=O)/C=C/c2ccc(N(C)C)cc2)c1`, the z-score was 12.5 (inactive).
